This note sets out measurements from PubChem BioAssay AID2384 (Southern Research Specialized Biocontainment Screening …, 2010).

The whole screen tested about 2,300 compounds, of which about 1,100 (48%) were called active. So high a share suggests a set chosen from earlier hits. The list shows a part of the results. Results with a measured potency or affinity are listed apart. A number with no mark means an inactive call. The rule behind the calls is not given here.

The nature of the assay: inhibitors in S. typhi counter-screen strain, dose response, counter-screen for PhoP regulon inhibitor project, fluorescence, 4 h (AID 2384). Particulars: S. typhi GFP reporter counter-screen; series mostly up to 150 µM; inhibition: at the top concentration.
As a reminder, the inhibition is the change of the read-out against control, counted positive when it falls. With `O=C(Oc1ccc[nH]c1=O)c1cc([N+](=O)[O-])cc([N+](=O)[O-])c1`, the “inhibition” value is 37%.
The value for `Cc1ccc(C)c2[nH]c(=O)c(CN(Cc3cccnc3)C(=S)NCc3ccco3)cc12` was -7.36%; that for `C#CCOCCOCCOCCNc1nc(N2CCN(C(=O)CCCCCCCCCCNC(=O)[C@H](CO)n3cc(CCCSC)nn3)CC2)nc(N2CCN(C(=O)CCCCCCCCCCNC(=O)[C@H](CCCN=C(N)N)n3cc(C[C@@H](C)CC)nn3)CC2)n1` was -11.9%; that for `C#CCOCCOCCOCCNc1nc(N2CCN(C(=O)CCCCCCCCCCNC(=O)[C@H](CCCCN)n3cc(C[C@@H](C)CC)nn3)CC2)nc(N2CCN(C(=O)CCCCCCCCCCNC(=O)[C@@H]([C@H](C)O)n3cc(C)nn3)CC2)n1` was 9.45%.
In the case of `C#CCOCCOCCOCCNc1nc(N2CCN(C(=O)CCCCCCCCCCNC(=O)Cn3cc(C[C@@H](C)O)nn3)CC2)nc(N2CCN(C(=O)CCCCCCCCCCNC(=O)[C@H](CCCN=C(N)N)n3cc(C[C@@H](C)CC)nn3)CC2)n1`, the “inhibition” value was 7.83%.
The value for `CCN(CC)CCCNC(=O)c1c(O)c2c([nH]c1=O)CCCC2` was 1.16%.
Under `COc1cc(C(=O)Nc2ccc3c(c2)OCCO3)ccc1OC(C)C` stands 2.98%; under `Cc1ccc(S(=O)(=O)N2CCOCC2)cc1NC(=O)CSc1nc(N)cc(=O)[nH]1`, -11%; under `C[C@@H](CO)NC(=O)c1ccc2c3n(nc2c1)-c1ccc(Cl)cc1CO3`, -3.51%.
The value for `Cc1nc2nc(COc3ccccc3)nn2c(C)c1Cl` was 14.8%; that for `CC(C)C(=O)Nc1ccccc1-c1nc2ccccc2[nH]c1=O` was 4.85%.
As to `CCc1nnc(NS(=O)(=O)c2ccc(NC(=S)NC(=O)/C=C/c3ccc(C(C)C)cc3)cc2)s1`, the “inhibition” value is 39.2%.
The value for `O=C(/C=C/c1ccccc1)NC(=S)N1CCSCC1` was -4.32%; that for `O=C(/C=C/c1ccccc1)OCc1cnc(Cl)s1` was -16.4%.
Under `COc1ccccc1-n1c(SCC(=O)O)nnc1-c1ccc(S(=O)(=O)N2CCCCC2)cc1` stands 16.1%.
Take `O=C(CCSCc1ccccc1F)NCc1cccs1`: the “inhibition” value was 6.35%.
Under `Nc1cc(N2CCOCC2)c(Cl)cc1[N+](=O)[O-]` stands -13%; under `O=C(NC1CC1)C1CCN(C2CCN(C(=O)Cc3ccc(F)cc3)CC2)CC1`, -14.2%.
Under `COc1ccc(-c2noc(CCC(=O)Nc3cccc(C)c3)n2)cc1` stands 13.1%.
Take `COC(=O)c1ccc(NC(=S)NNC(=O)c2ccccc2)cc1`: the “inhibition” value was 20.3%.
Under `O=C(NNC(=O)c1cccs1)c1ccc2ccccc2c1` stands 27.6%; under `Cc1ccc(NC(=O)C(=O)NNC(=O)c2cccs2)cc1`, 26.1% [at 2.34 µM].
Regarding `COc1cc(C(=O)NC(=S)Nc2cccc3nc(C)ccc23)cc(OC)c1OC`, the “inhibition” value was 36.5%.
Under `CCCC(=O)N1CCN(c2ccc(NC(=S)NC(=O)c3cccc(C)c3)cc2)CC1` stands -4.38%; under `CC1(C)CC(=O)C(C(=O)/C=C/NCCc2ccccc2)C(=O)C1`, 20.5%; under `Cc1ccc(-c2cc(N)nc(-c3ccccc3)c2)cc1`, 33%.
For `O=C(O)c1ccc(NC2=C(Cl)C(=O)c3ccccc3C2=O)cc1`, the “inhibition” value was -19.2%.
Under `O=C1C(SCCO)=C(SCCO)C(=O)c2ccccc21` stands 24.9%; under `CC(C)C(NS(=O)(=O)c1cccc2nsnc12)C(=O)N1CCn2c1nc1ccccc12` (centres undefined), 20.8%; under `COc1cccc(N2CCN(C(=S)NCc3ccco3)CC2)c1`, -37.1%.
Under `COc1ccc(Nc2nc(-c3ccccc3)nc3ccccc23)cc1S(=O)(=O)N1CCOCC1` stands -6.61%; under `C=CCn1c(O)c(N=NC(=O)c2cccnc2)c2cc(Br)ccc21`, -3.27%.
For `COc1cccc(C(=O)CC(=O)C(=O)Nc2cc(OC)c(OC)c(OC)c2)c1`, the “inhibition” value is 11.7%.
In the case of `Cc1cc(C)cc(N(C(=O)CNC(=O)c2cccs2)C(C(=O)NC2CCCC2)c2cccnc2)c1` (centres undefined), the “inhibition” value was 16.6%.
In the case of `CCc1c(C)nc2cc(-c3cc(OC)cc(OC)c3)nn2c1N1CCCC1`, the “inhibition” value was 12.4%.
With `CCN1CCc2c(C#N)c(NCc3ccccc3)nc(NCCO)c2C1`, the “inhibition” value was 10.4%.
Consider `Cc1[nH]nc2c1C(C1CC=CCC1)C(C#N)=C(N)O2` (centres undefined), for which the “inhibition” value is -21.3%.
Turning to `C#CC(=O)N(c1cccc(OC)c1)C(C(=O)NC1CCCC1)c1cccs1` (centres undefined), the “inhibition” value was -6.44%.
`CCOCCCNC(=O)C(c1ccc(OC)cc1)N(Cc1cccs1)C(=O)c1ccccn1` (centres undefined): the “inhibition” value was -14%.
For the molecule `S=C(Nc1ccccc1Cl)N(Cc1ccccc1)Cc1ccccn1`, the “inhibition” value was -17%.
The value for `COCCCNC(=O)c1cc(OC)c(OC)c(OC)c1` was -18.1%; that for `COc1ccc(CCC(=O)NCc2cn3ccccc3n2)cc1` was -5.49%; that for `O=C(CCCc1ccccc1)Nc1cccnc1` was 8.17%.
Regarding `COc1ccc(-c2nc3ccc(C(=O)NCC(OC)OC)cc3nc2-c2ccc(OC)cc2)cc1`, the “inhibition” value is -2.98%.
Under `O=c1c2ccccc2ncn1Cc1ccc(Cl)cc1` stands 5.03%.
Under `CCOC(=O)CSc1nnc2c(n1)C1(C)CCC2C1(C)C` (centres undefined) stands 0.17%; under `O=C(O)/C=C/c1cn(-c2ccccc2)nc1-c1cc2ccccc2oc1=O`, -6.24%.
Under `Cc1cccc(OCC(=O)NNc2c3ccccc3nc3ccccc23)c1` stands 8.34%.
On to `CCC(C)(C)NC(=O)COc1ccc(C(=O)c2ccccc2)cc1`, for which the “inhibition” value was 3.67%.
Regarding `Cc1ccc(OCC(=O)N2CCN(S(C)(=O)=O)CC2)cc1`, the “inhibition” value was 13.9%.
Consider `CCOc1ccc(NC(=O)CN(C)S(=O)(=O)c2cccs2)cc1`, for which the “inhibition” value is 14.8%.
The value for `COc1ccc(Cl)cc1S(=O)(=O)N1CCN(C(=O)c2ccco2)CC1` was 20.3%.
The value for `CCOC(=O)c1ccc(S(=O)(=O)N2CCN(CCC#N)CC2)cc1` was -7.98%; that for `CCOC(=O)N1CCN(CC(=O)Nc2ccc(F)cc2F)CC1` was 4.71%.
Under `CCOC(=O)N1CCN(C(=S)NC(=O)c2ccc(Br)cc2)CC1` stands 6.72%; under `COc1ccc(N(CCCN2C(=O)c3cccc4cccc(c34)C2=O)C(=O)c2cccnc2)cc1`, 7.69%.
As for `C/C(=N\NC(=O)COc1ccccc1[N+](=O)[O-])c1cccs1`, the “inhibition” value was 4.14%.
For the molecule `CCn1cc(C(=O)O)c(=O)c2cc(F)c(N3CCN(C(=S)NC(=O)c4ccccc4F)CC3)cc21`, the “inhibition” value is 7.79%.
Under `CCN(CC)c1cc(C)c2cc(NC(=O)c3ccccc3F)ccc2n1` stands 16.7%; under `CC1CCCN(C(=O)Cn2c(=O)oc3cc(S(=O)(=O)N4CCCCC4)ccc32)C1` (centres undefined), -8.49%.
In the case of `O=C(Cn1c(=O)oc2cc(S(=O)(=O)N3CCCC3)ccc21)N1CCN(c2ccccc2F)CC1`, the “inhibition” value was -19.8%.
Under `N=C1c2ccccc2CN1c1ncccn1` stands 24.2%.
Under `COCCCNc1c2c(nc3nnnn13)CCCC2` stands -14.2%; under `CCN(CC)S(=O)(=O)c1ccc(N2CCOCC2)c(C(=O)O)c1`, 10.2%; under `CCN(CC)CCOC(=O)c1cc(Cl)c(N)cc1OC`, -7.05%.
Under `COc1ccc(C(CC(=O)O)NC(=O)C2CCCCC2)cc1` (centres undefined) stands -13.5%; under `COc1ccc(CCNC(=O)Cn2c(=O)n(CC3CCCO3)c(=O)c3ccccc32)cc1OC` (centres undefined), 6.95%; under `COc1ccc(OC)c(-c2cc(C(=O)Nc3ccc(F)cc3F)no2)c1`, -17%.
As for `Cc1nc(N2CCOCC2)c2c(C)c(C(=O)Nc3ccccc3C(F)(F)F)sc2n1`, the “inhibition” value is -9.31%.
Consider `O=C(Cn1nc(Cl)nc1Cl)c1ccc([N+](=O)[O-])cc1`, for which the “inhibition” value was 30.1%.
The value for `CC1CC(C)CN(S(=O)(=O)c2ccc3c(c2)oc(=O)n3CC(=O)N(C)Cc2ccccc2)C1` (centres undefined) was -12.7%; that for `Cc1cc(=O)n2nc(N3CCCC(C(=O)NC4CCCCC4C)C3)sc2n1` (centres undefined) was -27.6%; that for `Cc1nnc(SCC(=O)Nc2cc(S(=O)(=O)N3CCCC3)ccc2Cl)s1` was 7.35%.
The value for `CCOc1ccc(S(=O)(=O)N2CCC(C(=O)NCCN3CCOCC3)CC2)cc1C` was -8.84%.
The value for `CCCCCCCCn1ccc(=N)cc1` was 16.7%; that for `CCN(CC)CCn1nc(C)nc1-c1ccccc1O` was 26.3%.
With `CCN1c2ccccc2NC2N=C(OC)C(c3ccccc3)C21` (centres undefined), the “inhibition” value is 10%.
Under `O=C(Nc1ccc(F)cc1)c1ccc2snnc2c1` stands -0.59%; under `Clc1ccc(CN2CCN(/N=C/c3ccco3)CC2)cc1`, -9.25%.
`C=CCn1c(C)cc(C(=O)CSc2n[nH]c(N)n2)c1C`: the “inhibition” value is 17.4%.
As to `O=C(CCl)NC1CCCc2ccccc21` (centres undefined), the “inhibition” value is 17%.
Under `COc1ccc(NC(=O)N2CCc3ccccc32)cc1` stands 6.46%; under `Cc1c(-n2cc(C(=O)c3ccccc3O)cc(C#N)c2=O)c(=O)n(-c2ccccc2)n1C`, -26%.
The value for `Cc1c(NC(=O)OCc2ccccc2)c(=O)n(-c2ccccc2)n1C` was 6.31%; that for `Cc1csc2ncc(C(=O)Nc3ccon3)c(=O)n12` was -27.3%.
In the case of `O=C(CCn1cccc1)Nc1ccc(OC(F)(F)F)cc1`, the “inhibition” value is 6.96%.
On to `O=C(O)C1CCCCC1C(=O)NCCc1ccncc1` (centres undefined), for which the “inhibition” value is -33.6%.
`CCOC(=O)C(O)(NC(=O)c1cccnc1)C(F)(F)F` (centres undefined): the “inhibition” value was -35.3%.
Under `N/C(=N\OC(=O)C(c1ccccc1)c1ccccc1)c1ccncc1` stands 5.38%; under `O=C(Nc1ccc(S(=O)(=O)N2CCCC2)cc1)c1cccnc1`, -28.6%.
The value for `N/C(=N\OC(=O)COc1ccc2ccccc2c1)c1ccccn1` was 23.6%.
Under `COc1ccc(N(C(=O)c2cccnc2)S(=O)(=O)c2ccc(F)cc2)cc1` stands 9.91%; under `O=C(O)c1[nH]c2ccc(Br)cc2c1CCN1C(=O)c2cccc([N+](=O)[O-])c2C1=O`, -4.29%; under `CCOC(=O)C(NC(C)=O)(OCc1ccc(F)cc1)C(F)(F)F` (centres undefined), -10.7%.
Regarding `COc1cccc(/C=N/NC(=O)CNC(=O)CCc2ccccc2)c1O`, the “inhibition” value is 33.1%.
The value for `COc1ccc(C2CC(=O)N3CN(Cc4ccco4)CSC3=C2C#N)cc1` (centres undefined) was 26.7%; that for `C=CCNC(=O)NC(=O)COC(=O)/C(C#N)=C/c1ccc(OC)cc1` was -18.2%.
As for `N/C(=N\OC(=O)N1CCOCC1)c1ccccc1`, the “inhibition” value is -11.4%.
Under `O=C(Nc1cccc(OCC(=O)N2CCOCC2)c1)c1cccc([N+](=O)[O-])c1` stands 6.44%; under `CC(C)(C)c1ccc(NC(=O)COc2ccc(-n3ccnc3)cc2)cc1`, 38.1%.
On to `CCC(C)(c1ccc(C(=O)OC)s1)c1ccc(C(=O)OC)s1`, for which the “inhibition” value was -5.73%.
The value for `CCOC(=O)C1CCN(Cc2nc(-c3ccc(OC)c(OC)c3)no2)CC1` was 1.43%.
For the molecule `CC1=C([N+](=O)[O-])C(c2ccccc2)C2=C(N1)c1ccccc1C2=O` (centres undefined), the “inhibition” value is 5.99%.
`CCSC1=NCN(CCCC(=O)O)CN1`: the “inhibition” value was 18.6%.
